According to PubChem BioAssay (Tox21):
Inconclusive results are not listed. Activity calls are given as the source filed them. Unless noted, the call rests on the fitted dose curve; in most records, active means well fitted curve in the direction sought with a large enough effect in the repeat runs; inconclusive means weak or mixed curves; inactive means no such curve, though single readings can be large; an effect the other way counts as inactive or inconclusive.

What was measured:
[1] = qHTS assay to identify small molecule agonists of the peroxisome proliferator-activated receptor delta (PPARd) signaling pathway - cell viability counter screen (AID 743211); further: nearly all actives have a fitted effect of over 55% in size
How it was run: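 PPARd-bla HEK293H cells (3000/well) were pre-incubated 5 h at 37 C, then exposed to compound for 17 h at 37 C. After 2 h with LiveBLAzer substrate, CellTiter-Glo was added to the same wells; luminescence read after 30 min at room temperature.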

[2] = molecular target: Peroxisome proliferator-activated receptor delta (Homo sapiens) (UniProt Q03181); experiment: qHTS assay to identify small molecule agonists of the peroxisome proliferator-activated receptor delta (PPARd) signaling pathway (AID 743212; calls by dose curve)
Chain of Peroxisome proliferator-activated receptor delta (Homo sapiens) (Q03181 whole entry, looked up): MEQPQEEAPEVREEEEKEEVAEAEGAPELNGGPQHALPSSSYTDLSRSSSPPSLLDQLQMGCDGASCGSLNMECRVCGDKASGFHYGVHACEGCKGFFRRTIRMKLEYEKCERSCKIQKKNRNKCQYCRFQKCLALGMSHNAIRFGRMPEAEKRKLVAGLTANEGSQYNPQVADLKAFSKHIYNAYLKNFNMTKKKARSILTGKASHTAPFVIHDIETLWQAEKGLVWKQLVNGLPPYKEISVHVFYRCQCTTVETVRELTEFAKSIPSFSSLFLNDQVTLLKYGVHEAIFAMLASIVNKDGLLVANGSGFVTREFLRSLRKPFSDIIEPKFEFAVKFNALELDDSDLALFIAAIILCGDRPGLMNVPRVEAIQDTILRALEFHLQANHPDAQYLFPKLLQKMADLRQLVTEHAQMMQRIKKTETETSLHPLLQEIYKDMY
How it was run: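 Steps: seed PPARd-bla HEK293H cells; incubate 5 h, 37 C, 5% CO2; add compounds in DMSO; incubate, 37 C; add LiveBLAzer B/G FRET substrate; hold 2 h at room temperature; measure fluorescence.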

[3] = qHTS assay to identify small molecule antagonists of the peroxisome proliferator-activated receptor delta (PPARd) signaling pathway - cell viability counter screen (AID 743213); further: nearly all actives have a fitted effect of over 50% in size
How it was run: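 Same-well viability: cells pre-incubated 5 h, dosed with compound plus 300 nM L165041, kept 17 h at 37 C, FRET substrate 2 h RT, then CellTiter-Glo 30 min RT and luminescence.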

[4] = qHTS assay to identify small molecule agonists of the farnesoid-X-receptor (FXR) signaling pathway - cell viability counter screen (AID 743218); further: nearly all actives have a fitted effect of over 45% in size
How it was run: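 Cells were seeded, left 5 h at 37 C and 5% CO2, then dosed with compound in DMSO for 16 h. After the beta-lactamase FRET read, CellTiter-Glo was added and luminescence measured 30 min later.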

[5] = qHTS assay to identify small molecule antagonists of the farnesoid-X-receptor (FXR) signaling pathway - cell viability counter screen (AID 743221; active means well fitted cell-killing curve with a large enough effect in the repeat runs, not every such curve was filed as active; further: nearly all actives have a fitted effect of over 50% in size)
How it was run: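 GeneBLAzer FXR-UAS-bla HEK 293T cells, compound plus chenodeoxycholic acid (50 uM final), 16 h at 37 C. CellTiter-Glo added to the same wells after the beta-lactamase read; luminescence read after 30 min at room temperature as viability.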

[6] = molecular target: Vitamin D3 receptor (Homo sapiens) (UniProt P11473); experiment: qHTS assay to identify small molecule agonists of the vitamin D receptor (VDR) signaling pathway (AID 743222; calls by dose curve)
Chain of Vitamin D3 receptor (Homo sapiens) (P11473 whole entry, looked up): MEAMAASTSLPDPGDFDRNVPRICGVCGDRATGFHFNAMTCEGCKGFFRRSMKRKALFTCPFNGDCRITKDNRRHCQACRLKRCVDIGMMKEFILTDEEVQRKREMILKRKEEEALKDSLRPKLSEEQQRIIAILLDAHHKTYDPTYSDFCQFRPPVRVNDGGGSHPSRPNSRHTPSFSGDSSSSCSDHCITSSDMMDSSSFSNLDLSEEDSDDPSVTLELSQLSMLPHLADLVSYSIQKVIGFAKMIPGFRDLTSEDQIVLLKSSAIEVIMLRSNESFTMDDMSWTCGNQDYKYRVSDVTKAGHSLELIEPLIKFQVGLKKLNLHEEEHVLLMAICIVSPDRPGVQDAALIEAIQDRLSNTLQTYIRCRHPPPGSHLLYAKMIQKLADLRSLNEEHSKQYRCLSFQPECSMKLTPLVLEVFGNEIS
How it was run: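 Cells carrying a VDR-driven beta-lactamase reporter are seeded at 2,000 per well and rested 4 h. Compounds in DMSO are added for 16 h at 37C, and FRET substrate fluorescence is measured after 2 h at room temperature.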

[7] = molecular target: Vitamin D3 receptor (Homo sapiens) (UniProt P11473); experiment: qHTS assay to identify small molecule antagonists of the vitamin D receptor (VDR) signaling pathway (AID 743223; active means well fitted inhibition curve with a large enough effect in the signal ratio in the repeat runs, not every such curve was filed as active; the % refers to the signal ratio)
How it was run: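 VDR-bla cells were treated with compound plus 3 nM final 1alpha,25-dihydroxyvitamin D3 for 16 h at 37C. Beta-lactamase reporter read by B/G FRET substrate fluorescence after 2 h at room temperature. qHTS format.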

[8] = qHTS assay to identify small molecule agonists of the vitamin D receptor (VDR) signaling pathway - cell viability counter screen (AID 743224); further: series mostly up to about 63 µM; nearly all actives have a fitted effect of over 50% in size
How it was run: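 Cells: VDR-bla, 2,000/well, settled 4 h. Treatment: compounds in DMSO, 16 h, 37C/5% CO2. Readout: CellTiter-Glo luminescence after 30 min RT.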

[9] = qHTS assay to identify small molecule antagonists of the vitamin D receptor (VDR) signaling pathway - cell viability counter screen (AID 743225); further: nearly all actives have a fitted effect of over 50% in size
How it was run: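 VDR-UAS-bla HEK 293T cells were plated and incubated 4 h at 37C, then dosed with compound plus 3 nM (final) 1-alpha,25-dihydroxyvitamin D3 for 16 h. After the 2 h beta-lactamase read, viability in the same wells was read as CellTiter-Glo luminescence after 30 min at room temperature.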

[10] = qHTS assay to identify small molecule agonists of the NFkB signaling pathway (AID 1159509; active means well fitted curve in the direction sought with a large enough effect in the signal ratio in the repeat runs, not every such curve was filed as active; the % refers to the signal ratio; further: series mostly up to about 61 µM)
How it was run: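 Beta-lactamase reporter assay run in quantitative high-throughput format on an NF-kB-responsive ME-180 line, with 5 hr compound treatment and a FRET-based blue/green fluorescence readout.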

[11] = qHTS assay to identify small molecule agonists of the NFkB signaling pathway - cell viability counter screen (AID 1159515; calls by dose curve; further: series mostly up to about 61 µM; nearly all actives have a fitted effect of over 55% in size)
How it was run: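 Cells are seeded (2,000 NFkB-bla ME-180 per well), rested overnight, and dosed with DMSO-dissolved compounds for 5 hr at 37 C. Viability is then read by CellTiter-Glo luminescence after 30 min at room temperature.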

[12] = qHTS assay to identify small molecule antagonists of the retinoid-related orphan receptor gamma (ROR-gamma) signaling pathway - cell viability counter screen (AID 1159520); further: nearly all actives have a fitted effect of over 50% in size
How it was run: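 Cytotoxicity was read from cellular ATP (CellTiter-Glo luminescence) after 16 hr at 37 C with 1 uM doxycycline induction. The inducer was added 2 hr after compound transfer to Tet-on ROR gamma CHO cells.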

[13] = qHTS assay to identify small molecule agonists of the AP-1 signaling pathway - cell viability counter screen (AID 1159525; calls by dose curve; further: nearly all actives have a fitted effect of over 55% in size)
How it was run: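 Intracellular ATP by Cell Titer Glo luminescence (30 min, RT) in the same ME-180 AP-1-bla wells after the 5 h compound exposure at 37 °C. Normalised to tetra n-octyl ammonium bromide and DMSO controls.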

[14] = qHTS assay to identify small molecule agonists of the AP-1 signaling pathway (AID 1159526; calls by dose curve)
[15] = molecular target: Peroxisome proliferator-activated receptor delta (Homo sapiens) (UniProt Q03181); experiment: qHTS assay to identify small molecule antagonists of the peroxisome proliferator-activated receptor delta (PPARd) signaling pathway (AID 743215; active means well fitted inhibition curve with a large enough effect in the signal ratio in the repeat runs, not every such curve was filed as active; the % refers to the signal ratio;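 further: cells stimulated with agonist L165041 at 300 nM final during compound exposure; series mostly up to about 62 µM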)
How it was run: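 Cells: HEK293H with a UAS-driven beta-lactamase reporter responsive to PPARd. Compounds were co-added with L165041 (300 nM, final) and incubated 17 h at 37 C before a 2 h room-temperature FRET substrate step and fluorescence reading.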

[16] = qHTS assay to identify small molecule agonists of the endoplasmic reticulum stress response signaling pathway (AID 1159516; active means well fitted activation curve with a large enough effect in the signal ratio in the repeat runs, not every such curve was filed as active; the % refers to the signal ratio)
How it was run: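 Cells are seeded at 1,500 per well and incubated overnight. Compounds in DMSO are added for 5 hr at 37 C, then beta-lactamase FRET substrate for 2 hr at room temperature, and fluorescence at 460 and 530 nm is measured.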

[17] = qHTS assay to identify small molecule agonists of the endoplasmic reticulum stress response signaling pathway - cell viability counter screen (AID 1159517; calls by dose curve)
How it was run: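 After overnight attachment, ESRE-bla HeLa cells were treated with Tox21 library compounds for 5 hr. CellTiter-Glo luminescence, read 30 min post-addition at room temperature, reported viability.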

[18] = molecular target: Nuclear receptor ROR-gamma (Homo sapiens) (UniProt P51449); experiment: qHTS assay to identify small molecule antagonists of the retinoid-related orphan receptor gamma (ROR-gamma) signaling pathway (AID 1159521)
How it was run: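 Tet-on ROR-gamma CHO cells with ROR response element-luciferase reporter; compounds added 2 hr before 1 uM doxycycline induction, then 16 hr at 37 C. Antagonism scored as decreased ONE-Glo luminescence.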

[19] = molecular target: Bile acid receptor (Homo sapiens) (UniProt Q96RI1); experiment: qHTS assay to identify small molecule antagonists of the farnesoid-X-receptor (FXR) signaling pathway (AID 743217; active means well fitted inhibition curve with a large enough effect in the signal ratio in the repeat runs, not every such curve was filed as active; the % refers to the signal ratio)
Chain of Bile acid receptor (Homo sapiens) (Q96RI1 whole entry, looked up): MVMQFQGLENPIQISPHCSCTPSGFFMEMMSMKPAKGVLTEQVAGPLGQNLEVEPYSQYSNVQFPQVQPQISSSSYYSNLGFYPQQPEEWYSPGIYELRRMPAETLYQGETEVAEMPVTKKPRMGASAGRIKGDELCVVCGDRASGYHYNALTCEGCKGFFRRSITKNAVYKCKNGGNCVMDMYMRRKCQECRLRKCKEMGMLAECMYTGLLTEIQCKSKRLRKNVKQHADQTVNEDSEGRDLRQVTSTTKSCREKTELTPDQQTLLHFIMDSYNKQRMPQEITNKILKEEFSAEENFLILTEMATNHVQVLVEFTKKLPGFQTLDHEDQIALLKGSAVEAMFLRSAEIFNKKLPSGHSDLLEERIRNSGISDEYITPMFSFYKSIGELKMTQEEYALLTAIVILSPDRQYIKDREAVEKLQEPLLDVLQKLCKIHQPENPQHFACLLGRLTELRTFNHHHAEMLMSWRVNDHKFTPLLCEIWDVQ
How it was run: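 Cells carrying a UAS-driven beta-lactamase reporter (GeneBLAzer FXR-UAS-bla HEK 293T) were plated and rested 5 h at 37 °C. Compounds in DMSO were added alongside chenodeoxycholic acid agonist at 50 uM final and left 16 h at 37 °C before FRET substrate readout.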

[20] = molecular target: Bile acid receptor (Homo sapiens) (UniProt Q96RI1); experiment: qHTS assay to identify small molecule agonists of the farnesoid-X-receptor (FXR) signaling pathway (AID 743220; active means well fitted activation curve with a large enough effect in the signal ratio in the repeat runs, not every such curve was filed as active; the % refers to the signal ratio)
How it was run: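 FXR-UAS-bla HEK 293T cells carrying a UAS-driven beta-lactamase reporter were plated for 5 h at 37C/5% CO2, then exposed to DMSO-dissolved Tox21 10K compounds for 16 h at 37C. A LiveBLAzer B/G FRET substrate was loaded for 2 h at room temperature before fluorescence reading.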

Measured: Potency

CO[C@]1(NC(=O)CSC(F)F)C(=O)N2C(C(=O)O)=C(CSc3nnnn3CCO)CO[C@H]21
not listed: [15] | [16] | [17] | [18] | [19] | [20]
inactive: all other assays above

C=C(C)[C@@H]1CCC2=CCC[C@@H](C)[C@]2(C)C1
inactive: [3] | [5] | [6] | [10] | [11] | [12] | [13] | [14]

CCOC(=O)c1ccc(O)c(O)c1
not listed: [6] | [7] | [11] | [19] | [20]
inactive: all other assays above

O=C(O)C[C@H](NC(=O)OCc1ccccc1)C(=O)O
not listed: [11] | [19] | [20]
inactive: all other assays above

CCCCCCCC/C=C\CCCCCCCCCCCC(=O)O
not listed: [6] | [7] | [11]
inactive: all other assays above

CN1C(=O)OC(C)(C)C1=O
not listed: [6] | [7] | [11] | [19] | [20]
inactive: all other assays above

O=C(O)CCCCCCCCCCCBr
not listed: [6] | [7] | [9] | [11] | [15] | [19] | [20]
inactive: all other assays above

CC(C)=CCC/C(C)=C/CC/C(C)=C/CCC(=O)OC/C=C(\C)CCC=C(C)C
not listed: [6] | [7] | [11] | [19] | [20]
inactive: all other assays above
